ALDH1A1 block: inhibitors of human aldehyde dehydrogenase 1A1. Purified ALDH1A1, NADH fluorescence, propionaldehyde substrate. AID 1030. Potency, µM (highest dose often 75.3 µM), without a hit: at the highest dose activity, negative = inhibition, usual class: inhibitors. 7.3% of 220,000 active;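 note: potency is the fitted concentration of half-maximal effect; plate controls were no enzyme wells and a reference inhibitor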
Lamin A splicing: LMNA splicing modulation; HeLa LMNA splicing GFP/RFP minigene ratio, 48 h; Potency, µM (doses to about 46.1 µM), for the others: top-dose ratio change, negative = inhibition, usual class: inhibitors; 0.01% of 200,000 active; AID 1487; active = well fitted inhibition curve with a large enough effect in the signal ratio, with a control signal flat, not every such curve was filed as active; inconclusive = small, poorly fitted or top-dose-only effect, or effect the other way, or a change in a side signal; the % refers to the signal ratio; note: potency is the fitted concentration of half-maximal effect
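S3 HeLa cells stably expressing lamin A-EGFP splicing minigene plus DsRed2, 600 cells/well, 48 h compound exposure at 37C. Laser-scanning cytometry; analysed as GFP (500-530 nm)/RFP (575-640 nm) total intensity ratio; 0.5% DMSO vehicle.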
ALOX12 inhib: inhibitors of human 12-lipoxygenase (ALOX12) | Potency, µM (doses to about 57.1 µM), for the others: at the top dose activity change, negative = inhibition, actives largely listed as inhibitors | purified 12-hLO, xylenol orange hydroperoxide absorbance | 0.12% of 150,000 active | P18054; active = well fitted inhibition curve with a large enough effect; inconclusive = small, poorly fitted or top-dose-only effect; note: potency is the fitted concentration of half-maximal effect; nearly all actives have a fitted effect of over 55% in size
Target sequence (P18054 whole entry, looked up): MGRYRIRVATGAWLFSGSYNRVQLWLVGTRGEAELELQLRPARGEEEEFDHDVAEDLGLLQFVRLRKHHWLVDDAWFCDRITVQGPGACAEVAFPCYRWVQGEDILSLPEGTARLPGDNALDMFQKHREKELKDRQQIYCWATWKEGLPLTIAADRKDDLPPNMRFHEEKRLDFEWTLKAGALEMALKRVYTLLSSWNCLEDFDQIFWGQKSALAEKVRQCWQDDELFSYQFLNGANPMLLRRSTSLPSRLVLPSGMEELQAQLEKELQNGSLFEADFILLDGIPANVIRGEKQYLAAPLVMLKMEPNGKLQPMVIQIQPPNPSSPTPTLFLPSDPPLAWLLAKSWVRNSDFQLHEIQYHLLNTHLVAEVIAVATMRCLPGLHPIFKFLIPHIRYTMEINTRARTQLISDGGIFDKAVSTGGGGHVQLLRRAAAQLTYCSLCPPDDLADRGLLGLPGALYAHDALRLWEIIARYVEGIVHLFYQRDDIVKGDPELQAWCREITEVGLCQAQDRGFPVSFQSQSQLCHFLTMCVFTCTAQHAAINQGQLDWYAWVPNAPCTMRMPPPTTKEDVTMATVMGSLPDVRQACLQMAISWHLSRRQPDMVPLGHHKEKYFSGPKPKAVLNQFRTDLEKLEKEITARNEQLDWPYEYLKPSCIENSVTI
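Purified human 12hLO (150 nM), preincubated 15 min with compound, then 40 uM arachidonic acid for 30 min, room temperature, Hepes pH 7.0 with 0.01% Triton X-100. Hydroperoxide detected by ferrous iron/xylenol orange; 573/405 nm absorbance ratio gives reaction progress.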
HPGD inh: blocks human HPGD enzyme activity | Potency, µM, for the others: at the top dose activity change, negative = inhibition, actives largely listed as inhibitors | AID 894 | purified HPGD, NADH fluorescence kinetic, PGE2 substrate | P15428 | 4.3% of 150,000 active; note: potency is the fitted concentration of half-maximal effect
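20 nM HPGD preincubated 15 min at room temperature with compound in 50 mM Tris-HCl pH 8, 0.01% Tween 20. Started with 1 mM NAD+ and 30 uM prostaglandin E2; NADH fluorescence (360/450 nm) read 5 times over 30-s intervals, last minus first.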
PNC inhibitor: perinucleolar compartment assembly inhibition. PC3M PTB-GFP, PNC prevalence imaging, 16 h; active compounds read low. activity change (PNC), negative = inhibition, % at 10 µM. AID 2417. 3.1% of 140,000 active;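 active = readout at or below -70, meaning at least 70% loss of cells showing the perinucleolar compartment, a nuclear body marking cancer cells; inconclusive = readout between -30 and a set limit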;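 note: plate controls were DMSO wells for no effect and camptothecin positive control wells for full effect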
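Compounds are pinned in duplicate onto adhered PC3M cells stably expressing GFP-tagged PTB and incubated 16 h at 37 C. Cells are then fixed, nuclei stained with Hoechst, and PNC-positive cells counted.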
Numbers without * were called inactive; [ ] = another dose, or the depositor's remark. Only some compounds are listed: those with a hit (about 10% of all), similar ones and a draw of the others. Unless noted, calls come from the whole dose curve; as a rule, active = well fitted inhibition curve with a large enough effect (not every such curve was filed as active); inconclusive = small, poorly fitted or top-dose-only effect, or another doubt; inactive = no such curve, though single readings can be large or run the other way. Unless noted, % is set by controls: 0 for no effect and ±100 for the full control effect.

Results for Cc1ccc2nc(C(F)OC(F)(F)F)[nH]c2c1 (configuration not stated) ?
ALDH1A1 block: 0.708µM*; Lamin A splicing: -7.1%; ALOX12 inhib: -13.0%; HPGD inh: inconclusive; PNC inhibitor: -15.8

What do the screens show for `O=C(C/C=N/OCc1ccc(F)cc1Cl)c1cnc(-c2ccccc2)s1`?
ALDH1A1 block: -7.1%; Lamin A splicing: -0.5%; ALOX12 inhib: 2.9%; HPGD inh: -10.2%; PNC inhibitor: -21.2

What do the screens show for `CC(=O)c1ccc(N2CCN(c3ccc(S(=O)(=O)NCCCN(C)C)cc3[N+](=O)[O-])CC2)cc1`?
ALDH1A1 block: 18.9µM*; Lamin A splicing: inconclusive

Results for O=C(Nc1nnc(CSCc2ccccc2F)s1)c1cccc([N+](=O)[O-])c1 ?
ALDH1A1 block: 25.1µM*; Lamin A splicing: inconclusive; ALOX12 inhib: -1.7%; HPGD inh: inconclusive; PNC inhibitor: -100.0*

How did COc1cc(CNc2ccc(C)c(C)c2)cc(OC)c1OC do in these assays?
ALDH1A1 block: 8.91µM*; Lamin A splicing: inconclusive; ALOX12 inhib: -23.7%; HPGD inh: -10.8%; PNC inhibitor: -28.7

What do the screens show for `O=C(O)CCCc1ccc2ccc3ccccc3c2c1`?
ALDH1A1 block: 3.3%[13.5 µM]; ALOX12 inhib: -1.1%[11.4 µM]; HPGD inh: -10.6%

Results for CC(C)Oc1ccc(CNC(=O)C2COc3ccccc3C2)cc1 (configuration not stated) ?
Lamin A splicing: 1.5%[46 µM]

What do the screens show for `C[N+](C)(C)[C@H](Cc1c[nH]c(=S)[nH]1)C(=O)O`?
ALDH1A1 block: 5.0%[13.5 µM]; ALOX12 inhib: -4.4%[11.4 µM]; HPGD inh: -5.0%

What do the screens show for `O=C(NC(=S)Nc1cc(C(F)(F)F)ccc1Cl)c1ccccc1`?
ALDH1A1 block: 25.1µM*; Lamin A splicing: 11.5%[0.0737 µM]; ALOX12 inhib: -5.8%; HPGD inh: -11.4%; PNC inhibitor: 44.9

What do the screens show for `O=C(CCCCCCN1C(=O)c2ccccc2C1=O)Nc1nccs1`?
ALDH1A1 block: -8.2%; Lamin A splicing: inconclusive; ALOX12 inhib: 4.9%; HPGD inh: 7.94µM*; PNC inhibitor: 175.6

Results for COc1ccc(Cl)cc1NC(=O)N1CCN(Cc2cc(=O)n3nc(-c4ccccc4)sc3n2)CC1 ?
Lamin A splicing: 3.7%[46 µM]

Results for O=C(CCCN1C(=O)CCC1=O)Nc1ccc2c(c1)OCCO2 ?
ALDH1A1 block: inconclusive; Lamin A splicing: 2.7%; ALOX12 inhib: -4.3%; HPGD inh: -8.8%; PNC inhibitor: -11.7

Results for Cc1cccc(NC(=S)NC(=O)/C=C/c2ccco2)c1 ?
ALDH1A1 block: 23.8µM*; Lamin A splicing: 28.2%[46 µM]

Results for O=C(Nc1ccc2c(c1)OCCO2)c1ccc(Cl)c(S(=O)(=O)N2CCOCC2)c1 ?
ALDH1A1 block: 5.01µM*; Lamin A splicing: inconclusive; ALOX12 inhib: -4.0%; HPGD inh: -9.1%; PNC inhibitor: 22.4

Results for COC(=O)c1cn(-c2ccccc2)nc1-c1ccncc1 ?
ALDH1A1 block: inconclusive; Lamin A splicing: -3.8%; ALOX12 inhib: -15.0%; HPGD inh: -7.1%; PNC inhibitor: -22.0

Results for Cc1cc(C)nc(SCc2ccc(C(=O)N/N=C3\CCCC(=O)C3)cc2)n1 ?
ALDH1A1 block: 8.91µM*; Lamin A splicing: -10.8%[46 µM]

What do the screens show for `CCc1cccc(NC(=O)CN2Cc3ccccc3C2=O)c1`?
Lamin A splicing: 3.1%[46 µM]

How did CCOC(=O)c1ccccc1NC(=O)CSc1nccn1Cc1ccco1 do in these assays?
Lamin A splicing: 19.6%[46 µM]

How did Cc1cc(C)nc(-n2nc(C)cc2NC(=O)CN2CCC(C)CC2)n1 do in these assays?
ALDH1A1 block: 3.55µM*; Lamin A splicing: 2.8%; ALOX12 inhib: -6.6%; HPGD inh: 0.8%; PNC inhibitor: 17.1

Results for CCS(=O)(=O)Nc1cccc(C2=NN(S(=O)(=O)c3ccc(C)cc3)C(c3cccs3)C2)c1 (configuration not stated) ?
ALDH1A1 block: 5.01µM*; Lamin A splicing: inconclusive; ALOX12 inhib: -5.9%; HPGD inh: -21.3%; PNC inhibitor: 41.7

Results for Cc1cc(OCC(=O)NCC(C)C)cc(C)c1Br ?
ALDH1A1 block: inconclusive; Lamin A splicing: -1.2%; ALOX12 inhib: -4.0%; HPGD inh: 14.1µM*; PNC inhibitor: 14.1

What do the screens show for `C/C=C/c1ccc(OCCOc2ccc(C=O)cc2)c(OC)c1`?
ALDH1A1 block: inconclusive; Lamin A splicing: 0.8%; ALOX12 inhib: -2.4%; HPGD inh: 25.1µM*; PNC inhibitor: -4.5

What do the screens show for `Cc1ccc(NC(=O)CN2C(=O)COc3ccc(S(=O)(=O)NC4CCCC4)cc32)c(Cl)c1`?
Lamin A splicing: 17.2%[46 µM]

What do the screens show for `C=CCNC(=O)CCCOc1ccc(C)cc1`?
ALDH1A1 block: 5.8%; Lamin A splicing: 6.7%; ALOX12 inhib: -1.0%; HPGD inh: 7.08µM*; PNC inhibitor: 20.8

How did COC(=O)c1ccc(C)c(-n2c(C)cc(C=O)c2C)c1 do in these assays?
ALDH1A1 block: 1.78µM*; Lamin A splicing: 0.3%; ALOX12 inhib: -1.6%; HPGD inh: -21.1%; PNC inhibitor: -24.0

Results for COc1ccc2[nH]cc(CCNC(=O)c3cnn(-c4ccccc4Cl)c3C3CCN(C(=O)OC(C)(C)C)CC3)c2c1 ?
Lamin A splicing: -19.8%[46 µM]

Results for CCCOc1ccc(N2C(=O)CC(N3CCOCC3)C2=O)cc1 (configuration not stated) ?
ALDH1A1 block: 25.1µM*; Lamin A splicing: -0.4%; ALOX12 inhib: 1.7%; HPGD inh: -7.1%; PNC inhibitor: inconclusive

Results for CCCCNc1ccc(S(N)(=O)=O)cc1[N+](=O)[O-] ?
ALDH1A1 block: 13.9%; Lamin A splicing: -20.5%; ALOX12 inhib: -2.7%; HPGD inh: -3.9%; PNC inhibitor: -112.8*

How did CC1=CC(C)(C)Nc2ccc(OC(=O)CN3C(=O)c4cccc5cccc(c45)C3=O)cc21 do in these assays?
ALDH1A1 block: 11.2µM*; Lamin A splicing: inconclusive; ALOX12 inhib: -7.5%; HPGD inh: -20.7%; PNC inhibitor: 40.2

How did O=C(OCCN1C(=O)c2cccc3c(N4CCOCC4)ccc(c23)C1=O)c1ccc(Cl)cc1Cl do in these assays?
ALDH1A1 block: 5.2%; Lamin A splicing: inconclusive; ALOX12 inhib: 1.6%; HPGD inh: -14.6%; PNC inhibitor: -98.1*

What do the screens show for `O=C(c1cc(-c2ccc(Br)cc2)n[nH]1)N1CCN(S(=O)(=O)c2ccc(Cl)s2)CC1`?
Lamin A splicing: 4.8%[46 µM]

What do the screens show for `Cc1cc(C(=O)N/N=C2\CC(=O)c3ccccc32)c(C)n1-c1ccccc1`?
ALDH1A1 block: 1.2%; Lamin A splicing: -3.4%[46 µM]

How did CC1(C)CC(=O)C=C(N2CCN(C3=CC(=O)CC(C)(C)C3)CC2)C1 do in these assays?
ALDH1A1 block: 20µM*; Lamin A splicing: 5.9%; ALOX12 inhib: -7.1%; HPGD inh: -10.9%; PNC inhibitor: inconclusive

How did O=S(=O)(O)c1ccc2c(N=Nc3cccc4ccccc34)c(O)c(S(=O)(=O)O)cc2c1 do in these assays?
ALDH1A1 block: inconclusive; ALOX12 inhib: 0.5%[11.4 µM]; HPGD inh: -29.6%
